Measurements: PubChem BioAssay (NCI)
Compounds without any hit were thinned out: in the full panel of roughly 79,000, 15% have a hit. Rule as the data show it: active = growth inhibition above about 70%; inactive = the rest.

Tests used:
[1] = NCI Yeast Anticancer Drug Screen. Data for the rad50 strain (AID 155);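 also: 0% = growth of vehicle-only cultures of the same strain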; details: S. cerevisiae rad50 strain growth inhibition; at 50.0 µM; active compounds read high
Procedure, shortened: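 Relative growth inhibition (compound vs vehicle) was measured in yeast with a defined repair-gene alteration.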

[2] = NCI Yeast Anticancer Drug Screen. Data for the mec2-1 strain (AID 157); details: S. cerevisiae mec2-1 strain, at 50.0 µM, active compounds read high
Procedure, shortened: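 Readout is yeast growth inhibition, normalised to vehicle-treated controls, in the mec2-1 strain exposed to compound.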

[3] = NCI Yeast Anticancer Drug Screen. Data for the sgs1 mgt1 strain (AID 161);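 also: 0% = growth of cultures given vehicle only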; details: S. cerevisiae sgs1 mgt1 strain, at 50.0 µM, active compounds read high
Procedure, shortened: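 Growth of a repair-deficient yeast mutant was monitored after compound treatment and expressed as inhibition relative to vehicle-treated cultures.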

[4] = NCI Yeast Anticancer Drug Screen. Data for the cln2 rad14 strain (AID 165);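 also: 0% = growth equal to vehicle treated cultures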; details: S. cerevisiae cln2 rad14 strain, at 50.0 µM, active compounds read high
Procedure, shortened: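 Relative to vehicle controls, growth inhibition of compound-treated cln2 rad14 yeast was recorded.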

[5] = NCI Yeast Anticancer Drug Screen. Data for the bub3 strain (AID 167); details: S. cerevisiae bub3 mutant strain, at 50.0 µM, active compounds read high
Procedure, shortened: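 Screening used yeast with an engineered genetic alteration affecting cell cycle control. Compound-exposed cultures were compared with vehicle cultures, and reduced growth was taken as inhibition.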

[6] = NCI Yeast Anticancer Drug Screen. Data for the mlh1 rad18 strain (AID 175); details: S. cerevisiae mlh1 rad18 strain growth inhibition; at 50.0 µM; active compounds read high
Procedure, shortened: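 Test agents were incubated with a yeast strain of defined genotype (DNA damage repair defect). Inhibition of growth was derived by comparison with vehicle-exposed cultures.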

Measured: growth inhibition

Cc1ccccc1-n1c(C)nc2cc(NC(N)=S)ccc2c1=O
inactive: [1] -19.1% | [2] -3.05% | [3] 0% | [4] -24.5% | [5] -5.9% | [6] -17.7%

S=C(Nc1ccccc1)N1N=C2c3ccccc3CC[C@H]2[C@@H]1c1ccccc1
inactive: [1] -24.3% | [2] -37.9% | [3] -37.5% | [4] -1% | [5] -28.2% | [6] -58.5%

Cc1ccc(Cl)c(NC(=O)C(=O)C(C(=O)c2ccncc2)C2OC(=O)c3ccccc32)c1 (stereo not drawn)
inactive: [1] -14.6% | [2] -26.1% | [3] -37.1% | [4] 6.45% | [5] -5.85% | [6] -17.9%

CN(C)CCCNc1ncnc2nc[nH]c12
inactive: [1] -25.8% | [2] -43.7% | [3] -31.8% | [4] -19.8% | [5] -28.4% | [6] -0.15%

C/C=C1\OC(n2cnc3c(N)ncnc32)C(O)C1O (stereo not drawn)
inactive: [1] -0.3% | [2] -11.8% | [3] -14.9% | [4] 2.5% | [5] -16.2% | [6] -1.8%

NCc1ccccc1F
inactive: [1] -10.2% | [2] -23.9% | [3] 12.3% | [4] 13.7% | [5] -6.75% | [6] 4.15%

C/C(=N\NC(=O)C(N)=O)c1c(O)cc(C)oc1=O
inactive: [1] -29.1% | [2] 5.2% | [3] 11.6% | [4] -23.1% | [5] 1.8% | [6] 15.7%

COc1ccc(NC(=O)CC#N)cc1
inactive: [1] 7.9% | [2] 1.6% | [3] 15.8% | [4] 6.1% | [5] -3.25% | [6] 3.75%

CCCCCCCCn1c(N)c(C#N)cnc1=S
inactive: [1] -27.9% | [2] 9.65% | [3] -3.45% | [4] -20.2% | [5] 12% | [6] 1.2%

COc1cc(OC)c2[nH]c3c(c(=O)c2c1)C(=O)c1[nH]c2c(OC)cc(OC)cc2c(=O)c1C3=O
inactive: [1] 26.8% | [2] 4.55% | [3] 12.8% | [4] 17.4% | [5] -3.55% | [6] 19.9%

CN(C)/C(=N\N=C(/c1ccc(Cl)cc1)N(C)C)c1ccc(Cl)cc1
inactive: [1] -15.8% | [2] -8.25% | [3] 1% | [4] -24.9% | [5] -11.1% | [6] -19.1%

O=COCc1ccc(Cl)cc1Cl
inactive: [1] 16.9% | [2] -2.75% | [3] -5.65% | [4] 5% | [5] -1.35% | [6] -11.7%

COCCOCOCCCC#C[Si](C)(C)C
inactive: [1] 8.3% | [2] 25.9% | [3] 13.9% | [4] -1.2% | [5] -4% | [6] -19.4%

O=C(Nc1ccccc1CCl)Nc1ccccc1CCl (tested in a mixture with another compound)
inactive: [1] 7.6% | [2] 3.35% | [3] -11.4% | [4] 3.65% | [5] -4.1% | [6] 15.4%

O=C(Nc1cccc2ccccc12)ON1C(=O)c2ccccc2C1=O
inactive: [1] -6.6% | [2] -39.6% | [3] -0.1% | [4] 12.5% | [5] -5.7% | [6] -2.4%

COC1(OC)N=C(N)C2(C#N)C(C)CC(=O)N(N(C)C)C12C#N (stereo not drawn)
inactive: [1] 7.15% | [2] 6.1% | [3] -27.4% | [4] -2.7% | [5] -37.4% | [6] -34.9%

COC(C(=O)CN(C)C)(c1ccccc1)c1ccccc1
inactive: [1] 4% | [2] -11.1% | [3] -1.85% | [4] 6.45% | [5] -26.8% | [6] 23.5%

CN1CCN=C(C(=O)O)C=C1c1ccccc1O
inactive: [1] 28.9% | [2] 26.7% | [3] 26.7% | [4] -28.2% | [5] -2.4% | [6] 11.9%

CCOc1cc2c(cc1C(C)c1ccc(OCc3ccccc3)c(OC)c1)OCO2 (stereo not drawn)
inactive: [1] 18.8% | [2] -6.7% | [3] -5.35% | [4] 11.7% | [5] -2.05% | [6] 1.75%

O=C1/C(=C/c2ccccc2)CCc2ccc([N+](=O)[O-])cc21
inactive: [1] -2.9% | [2] -1.85% | [3] 8.25% | [4] 4.1% | [5] 0.95% | [6] -26.4%

CC(C)(C)c1cc(-c2cc(C(C)(C)C)nc(N)n2)nc(N)n1
inactive: [1] -4.9% | [2] -14.1% | [3] -14% | [4] -18.7% | [5] -35.3% | [6] -16.4%

[Cu+2].[NH-]C(Cc1ccc(O)cc1)C(=O)O.[NH-]C(Cc1ccc(O)cc1)C(=O)O (stereo not drawn)
inactive: [1] 13.1% | [2] 1.55% | [3] -12.6% | [4] 15.2% | [5] 1.65% | [6] 5%

NC(=O)N/N=C(/Cl)C(=O)NNC(N)=O
inactive: [1] -4.4% | [2] 6.25% | [3] -10.5% | [4] -81.2% | [5] -0.95% | [6] -27.1%

N#Cc1ccc(Cl)cc1C#N
inactive: [1] 13.4% | [2] -4.65% | [3] -2.2% | [4] 7.65% | [5] 14.1% | [6] -14.3%

CCc1ccc(N=Nc2c(F)c(F)c(N)c(F)c2F)cc1
inactive: [1] 6.1% | [2] -11.3% | [3] 2.4% | [4] 2.85% | [5] 0.55% | [6] 14.3%

COc1cc(C(=O)O)cc(OC)c1OC(C)=O
inactive: [1] 6.65% | [2] -7% | [3] 3.8% | [4] 9% | [5] -34.7% | [6] -8.65%

COc1ccc(OC)c(NCC(=O)Nn2cnc3ccc(S(=O)(=O)Nc4cc(OC)ccc4OC)cc3c2=O)c1
inactive: [1] 36.9% | [2] 12.7% | [3] 27.6% | [4] 20.9% | [5] 50.8% | [6] 37.1%

COc1ccc2c(=O)c([Se]c3coc4cc(OC)ccc4c3=O)coc2c1
inactive: [1] 7.2% | [2] -17.1% | [3] 3.15% | [4] -52.5% | [5] -23.1% | [6] 3.25%

CCN(CC)C(=O)C(C)n1cc(C)c(=O)[nH]c1=O (stereo not drawn)
inactive: [1] -32.2% | [2] -39.2% | [3] -19.9% | [4] 5.35% | [5] -2.55% | [6] -3.85%

Cc1ccc(Sc2cc([N+](=O)[O-])cc(Sc3ccc(C)cc3)c2Sc2ccc(C)cc2)cc1
inactive: [1] 22.2% | [2] -24.7% | [3] 10.4% | [4] 5.25% | [5] 1.35% | [6] -11.7%

CNC(=O)N(C)C(C)=O
inactive: [1] -6.15% | [2] -1.25% | [3] 0% | [4] -3.25% | [5] -5.15% | [6] 4.9%

C=CCNC(=S)NCc1cccc2ccccc12
inactive: [1] -3.45% | [2] 36.3% | [3] 34.1% | [4] -28.1% | [5] 32.4% | [6] 21.1%

N#Cc1cc(N2CCCCC2)ccc1[N+](=O)[O-]
inactive: [1] 2.6% | [2] -8.35% | [3] -6.2% | [4] -18.1% | [5] -4.5% | [6] -0.4%

CCCCC(O)(CCCC)CC(C)C
inactive: [1] 8.4% | [2] 19.5% | [3] -2.4% | [4] -19.9% | [5] -16.7% | [6] 5.85%

CC1OCOC(CO)C(O)C1O (stereo not drawn)
inactive: [1] -18.5% | [2] 1.55% | [3] 17.5% | [4] -32% | [5] -3% | [6] -5.8%

Cc1ccncc1C#N
inactive: [1] 5% | [2] -2.25% | [3] -0.9% | [4] 6.55% | [5] 0.3% | [6] 3.95%

Cc1cc(S(N)(=O)=O)c2ncccc2c1
inactive: [1] 1.8% | [2] -3.5% | [3] 2.35% | [4] -33.1% | [5] -8.4% | [6] -3.2%

O=c1oc2ccccc2[n+]([O-])c1-c1ccccc1
inactive: [1] -9.9% | [2] -10.8% | [3] -9.35% | [4] 16.9% | [5] -18.8% | [6] -17.9%
